Measured values published in PubChem BioAssay (NCI).
About 83,000 compounds went through this panel and 20% of them were active in at least one assay; those are over-represented in the sample as a whole.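 Note: values are percent growth. 100 is the growth of untreated cells, values between 100 and 0 indicate rising inhibition; between -100 and 0 indicates cell death.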 Values without a mark were called inactive. Active and inactive are the calls of the source.

The compounds below were run on NCI/ADR-RES ovarian (assay: NCI-60 one-dose screen, 48 h (100 = growth as untreated, 0 = no growth, -100 = all killed)). Conditions: 10 µM unless noted.
Description: Growth inhibition of the NCI/ADR-RES human […] tumor cell line is measured as a screen for anti-cancer activity. Cells are grown in 96 well plates and exposed to the test compound for 48 hours. Compounds are tested at a single concentration, which is 10^-5 M for most compounds. The reported endpoint is percent growth (GI% or GIPRCNT), where numbers from 0 - 100% represent growth inhibition, and numbers from -100% - 0 represent cell death. For example, a value of 40 represents 60% growth inhibition. A value of 0 means no net growth occurred over the course of the experiment. A value of -40 indicates 40% of cells at the beginning of the experiment died by the end of the experiment. A value of -100 means all cells are dead at the end of the experiment.
NCI-60 Human Tumor Cell Lines Screen was performed using the standard one-dose NCI protocol, which is described in more detail at https://dtp.cancer.gov/discovery_development/nci-60/default.htm.
Compounds with GIPRCNT values below 10 were considered active. Activity score was based on GIPRCNT using the following formula: […]
Score is 0 for GIPRCNT values of 100 or above, 50 for GIPRCNT values of 0, and 100 for GIPRCNT values of -100.
With `COc1cc(-c2nc3c(ncc4ccc(=O)n(-c5ccccc5)c43)s2)cc(OC)c1OC` the growth was 73.1%. With `Cc1ccc(S(=O)(=O)Oc2ccc3sc4cccc(NCCN(C)C)c4c(=O)c3c2)cc1` the growth was -90.7% (active). In the case of `O=C(N=Nc1c(O)[nH]c2ccccc12)Nc1ccc(F)cc1`, the growth is reported as 104%. `Cc1ccc(-c2nc(/C=C3/C(=O)Nc4ccc(F)cc43)c3ccccn23)cc1` was tested, and the growth was 85.3%. `O=S(=O)(NCCNc1nccc(-c2c(-c3ccc(F)c(O)c3)nc3sccn23)n1)c1ccc(F)cc1` gave a growth of 92.6%. For `CC1C=CC(OC(=O)C(C)(O)CCC(O)(C(=O)OC2CC(O)C(C(C)C)CC2(C)O)C(C)C)(C(C)C)CC1` (stereo not given), the growth was -9.57% [4.63 µM] (active). `COC1=C(C)C(=O)N2[C@@H]1[C@H](c1ccccc1)OC21C=CC(=O)C=C1` was tested, and the growth was 20.1%. `COc1ccc(C(=O)c2cc3c(N)c(C(=O)Nc4ccccc4)sc3nc2C)cc1` was tested, and the growth was 14.8%. In the case of `COc1ccc(CCN2C(=O)/C(=C/c3ccc(C4Oc5ccccc5C5CC(c6ccccc6)=NN54)cc3)SC2=S)cc1` (stereo not given), the growth is reported as 110%. `COc1ccc2cc(-c3ccnc4c(N=Nc5ccc(Cl)cc5)c(N)nn34)ccc2c1` showed a growth of 94.5%. In the case of `O=c1c2c3c(sc2n2c(-c4cc(-c5ccccc5)no4)nnc2n1Cc1ccccc1)CCCC3`, the growth is reported as 80.6%. `O=C1Nc2ccccc2C1(c1c[nH]c2ccccc12)c1c[nH]c2ccccc12` gave a growth of 27.1%. `Cc1[nH]c(C2CC(c3ccc(C(F)(F)F)c(F)c3)=NN2c2ccccc2)c(C)c1C(=O)NCC(F)(F)F` (stereo not given) showed a growth of 89.7%. Work on `CCCCNc1nnc2n(Cc3ccccc3)c(=O)c3c4c(sc3n12)CCCC4` yielded a growth of 55.7%. Compound `O=C(Nc1ccccc1N1CCCC1=O)c1oc2ccc(F)cc2c1-c1cnn(-c2ccccc2)c1` has a growth of 40.4% [50 µM]. For `COc1ccc(-c2nn(-c3ccccc3)cc2/C=C/C(=O)NNC(=O)Nc2ccc(C)cc2)cc1`, the growth was 92.8%. Compound `Oc1c(CN2CCC(N3CCCCC3)CC2)cc(Cc2cc(CN3CCC(N4CCCCC4)CC3)c(O)c3ncccc23)c2cccnc12` has a growth of 48.4%. `Cc1cccc[n+]1C1c2ccccc2-c2ccccc21` gave a growth of 111%. In the case of `COc1cccc(-c2cc(-c3cccc(Cl)c3)c(C#N)c(=O)[nH]2)c1`, the growth is reported as 69.2%. Compound `CC1(C)NCCC[C@]2(C)[C@H]3CC[C@H]4[C@H]5[C@H](C(=O)/C=C/c6cccnc6)CCC[C@]5(CO)CC[C@@]4(C)[C@]3(C)CC[C@@H]12` has a growth of 82.4%. In the case of `O=S1(=O)C=C(c2ccccc2)C(c2ccccc2)=C1`, the growth is reported as 8.7% (active). `CCOC(=O)/C=C1\S/C(=N\Nc2cc(=O)[nH]c3ccccc23)N(c2ccccc2)C1=O` showed a growth of 101%. `C=CC(=O)Nc1ccc(Oc2nccc(Nc3nnc(-c4ccc(C)cc4)s3)n2)cc1` gave a growth of 59.1%. In the case of `COc1cccc(CNc2c3ccccc3nc3ccccc23)c1`, the growth is reported as 37.5%. Work on `COC(=O)c1nc(-c2ccccc2)oc1S(=O)(=O)NCC(c1ccc(Cl)cc1)N1CCOCC1` (stereo not given) yielded a growth of 97.9%. `CN(C)CCN1C(=O)c2cccc3c(/C=C/CN4C(=O)c5cccc6cccc(c56)C4=O)ccc(c23)C1=O` showed a growth of 24%. `N#CC1CCc2c(c(-c3ccc4nc(N)sc4c3)nc3ccc4[nH]ncc4c23)C1` (stereo not given) was tested, and the growth was 63.7%. Compound `N#Cc1c(-c2ccccc2)nc(SCc2nnc(-c3ccc(Cl)cc3)o2)[nH]c1=O` has a growth of 93.3%. `CCOc1ccc(-n2nc(C(=O)NCc3ccccc3OC)nc2-c2cc(OC)c(OC)c(OC)c2)cc1` gave a growth of 27.8%. In the case of `C/C=C(\C)C(=O)N[C@H]1C(O)C[C@]2(C)C3CC[C@@]4(C)C(CC[C@@H]4C(C)N(C)C)C3CCC2C1O` (stereo not given in full), the growth is reported as 81.3%. In the case of `C[C@]1(O)CC(=O)[C@]2(O)C3=C(C=C[C@]2(O)C1)C(=O)c1c(O)cccc1C3=O`, the growth is reported as 47.2%. In the case of `CC(C)(C)n1cc(-c2ccnc(NCCNS(=O)(=O)c3ccc(O)cc3)c2)c(-c2cccc(O)c2)n1`, the growth is reported as 107%. In the case of `Oc1c(CN2CCOCC2)cc(COCc2ccccc2)c2cccnc12`, the growth is reported as 7.42% (active). With `Cc1ccc(S(=O)(=O)N2CCC(=O)c3ccccc32)cc1` the growth was 72.6%. For `N#Cc1c(-c2ccccc2)nc(SCC(O)CN2CCOCC2)nc1N1CCOCC1` (stereo not given), the growth was 72.7%. In the case of `C/C=C(/C)n1cnc2c(Nc3ccccn3)nc(Cl)nc21`, the growth is reported as 108%. Work on `C[n+]1ccc(CCc2c[nH]c3ccccc23)cc1` yielded a growth of 105%. `O=c1nc(-c2ccccc2)c2cc(-c3ccc(C(F)(F)F)nc3)ccc2[nH]1` gave a growth of 98.4%. Work on `Cc1nc2c(c(=O)[nH]1)C(c1ccccc1)c1ccc3ccccc3c1O2` (stereo not given) yielded a growth of 14.6%. Work on `CCOC(=O)C(Cc1ccc(OC)cc1)C(=O)OCC` yielded a growth of 17.9%.
